# ELG1 repair inh = ELG1-dependent DNA repair inhibition. 2.3% of 330,000 active. Potency, µM (doses to about 46.1 µM), without a hit: at the highest dose activity change, negative = inhibition, actives largely listed as inhibitors. HEK293T ELG1-luciferase reporter, luminescence, 16 h; DNA damage induced by 5-fluorouridine; also: potency is read from the fitted curve at half-maximal effect; nearly all actives have a fitted effect of over 55% in size
#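 Cells (2,000 per well) received 5-fluorouridine plus test compound or DMSO and were incubated 16 hr at 37 °C, 5% CO2. Luciferase activity was read by luminescence 30 min after ONE-Glo addition; signal suppression marked inhibition of damage-induced ELG1 function.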
# TDP1 cell CPT = growth inhibition of DT40 Tdp1-/-;hTDP1 cells with camptothecin (screen for TDP1 inhibitors); Potency, µM (titrated, usually from 46.2 µM), for inactives: top-dose activity change, negative = growth inhibition, hits mostly inhibitors; 12% of 420,000 active; chicken DT40 Tdp1-/-;hTDP1 cells + 20 nM CPT, ATP luminescence, 48 h; AID 686979; also: potency is read from the fitted curve at half-maximal effect; nearly all actives have a fitted effect of over 55% in size
#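 Chicken DT40 Tdp1-/- cells complemented with human TDP1, 400 cells/well, exposed to compounds plus 20 nM camptothecin for at least 48 h at 37 C; viability read as ATP content by CellTiter-Glo luminescence.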
# Giardia killer = kills Giardia lamblia. Giardia lamblia trophozoite viability. activity change, % at 7.66 µM, hits read low. 0.15% of 340,000 active; in the data active = activity change below about -80%; inconclusive = between about -30% and that limit;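 also: parasites exposed to compound for two days anaerobically before the ATP read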
#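 Luminescence from cellular ATP indicates surviving trophozoites (100 cells/well) following 48 hrs anaerobic compound treatment at 37 deg C; signal develops 15-30 min at room temperature.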
# TDP1 inh = blocks human tyrosyl-DNA phosphodiesterase 1; recombinant TDP1, AlphaScreen DNA substrate cleavage; 0.28% of 350,000 active; Potency, µM (highest dose often 130 µM), inactives show at the top dose activity change, negative = inhibition, most hits filed as inhibitors; Q9NUW8; also: potency is read from the fitted curve at half-maximal effect; nearly all actives have a fitted effect of over 40% in size
# Target sequence (Q9NUW8 whole entry, looked up): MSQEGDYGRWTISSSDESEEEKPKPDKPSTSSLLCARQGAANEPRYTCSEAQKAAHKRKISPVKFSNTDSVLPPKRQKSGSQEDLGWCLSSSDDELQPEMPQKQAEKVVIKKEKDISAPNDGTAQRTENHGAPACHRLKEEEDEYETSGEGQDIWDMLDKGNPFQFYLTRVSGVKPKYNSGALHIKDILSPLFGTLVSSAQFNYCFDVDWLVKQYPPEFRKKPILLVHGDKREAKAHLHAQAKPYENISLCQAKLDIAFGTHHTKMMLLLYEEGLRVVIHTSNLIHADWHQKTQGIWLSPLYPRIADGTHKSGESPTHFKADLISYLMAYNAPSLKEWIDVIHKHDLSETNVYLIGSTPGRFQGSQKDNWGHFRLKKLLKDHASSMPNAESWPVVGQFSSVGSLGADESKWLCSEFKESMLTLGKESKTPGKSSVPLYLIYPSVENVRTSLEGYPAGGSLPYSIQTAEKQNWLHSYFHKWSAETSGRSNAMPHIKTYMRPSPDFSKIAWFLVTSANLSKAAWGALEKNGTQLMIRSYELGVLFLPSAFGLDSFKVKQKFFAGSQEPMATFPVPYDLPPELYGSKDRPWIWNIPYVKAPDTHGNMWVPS
#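 Compounds were preincubated with Tdp1 (1 nM final) for 15 min at room temperature before substrate (15 nM final) started a 5 min reaction; beads (10 ug/ml final) were then added for 10 min before AlphaScreen detection.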
# DT40 TDP1 no CPT = qHTS for Inhibitors of human tyrosyl-DNA phosphodiesterase 1 (TDP1): qHTS in cells in absence of CPT; DT40 Tdp1-/- hTDP1 cells, no CPT, ATP luminescence, 48 h; Potency, µM (series often up to 46.2 µM), inactives show at the highest dose activity change, negative = growth inhibition, actives largely listed as inhibitors; 15% of 420,000 active; AID 686978, 2013; also: potency is read from the fitted curve at half-maximal effect; nearly all actives have a fitted effect of over 55% in size
#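 DT40 Tdp1-/-;hTDP1 cells, no CPT (DMSO vehicle only), 400 cells/well; compounds pin-transferred; ≥48 hr, 37 °C; CellTiter-Glo 30 min RT dark, luminescence read.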
# IL1B secr inh = inhibitors of inflammasome signaling (IL-1 beta secretion) | 4.7% of 360,000 active | THP-1 LPS/ATP IL-1B secretion, AlphaLISA, 16 h; hits give low values | AID 743279 | activity change, % at 57.5 µM; in the data active = activity change below about -50%; inconclusive = mostly about -30% to -49%
#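 Secreted IL-1B measured by AlphaLISA bead assay after 16 h compound exposure of THP-1 cells; compounds (final up to 57.5 uM) added 1 h before LPS (250 ng/mL) and ATP (1.25 mM) stimulation; lower signal means less secretion.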
# An asterisk follows results filed as active; ? = inconclusive; · = no result shown; [ ] = dose if it differs, or a comment. Only some compounds are listed: those with a hit (about 19% of all), similar ones and a draw of the others. Unless noted, calls follow the shape of the dose curve; as a rule, active = well fitted curve in the direction sought with a large enough effect; inconclusive = small, poorly fitted or top-dose-only effect, or another doubt; inactive = no such curve, though single readings can be large; an effect the other way counts as inactive or inconclusive. % is scaled to controls: 0 for no effect and ±100 for the full control effect.
SMILES,ELG1 repair inh,TDP1 cell CPT,Giardia killer,TDP1 inh,DT40 TDP1 no CPT,IL1B secr inh
CCOc1ccccc1NC(=O)C(C)n1nnc2sc3c(c2c1=O)CCCC3 (centres undefined),·,?,·,4.7%,14.6µM*,·
Cn1cnc([N+](=O)[O-])c1S(=O)(=O)Oc1cccc2ccccc12,·,1.3µM*,0.3,·,1.03µM*,-102.2*
O=C1OC(Nc2ccc3c(c2)OCO3)c2ccccc21 (centres undefined),?,22.4µM*,14.3,1.2%,12.6µM*,-124.2*
Cc1ccc(OCC(O)Cn2c(=N)n(CCN3CCOCC3)c3ccccc32)cc1 (centres undefined),0.0%,?,2.8,4.8%,23.1µM*,?
Cc1ccc(NC(=O)CSc2nnc(-c3ccncc3)n2C)cc1S(=O)(=O)N1CCOCC1,-3.2%,4.2%,29.1,1.8%,-9.7%,-13.2
COc1cccc(C(=O)Nc2ccc(C(=O)OCc3cc(=O)n4cc(C)sc4n3)cc2)c1,·,?,·,-1.2%,?,·
CC(=O)c1c(C(C)=O)c(C)n(Cc2ccc(Cl)cc2)c1C,-6.5%,16.4µM*,14.7,7.5%,18.4µM*,-10.2
Cc1ccc2[nH]c(=O)c(CN(CC3CCCO3)C(=S)Nc3ccccc3)cc2c1 (centres undefined),?,13µM*,19.9,8.1%,14.6µM*,-24.2
CCc1nnc(SCC(=O)NC2CC2)n1CC,7.7%,-7.2%,37.9,1.7%[56.1 µM],3.9%,28.2
CC1(C)CC(N2CCCCC2)=CC(=[N+]2CCCCC2)C1,?,0.146µM*,-18.1,6.9%,0.184µM*,-70.1*
CCn1cc(C(=O)NC(C)C)c(=O)c2cc(F)c(N3CCN(C(=O)c4ccco4)CC3)cc21,-12.4%,?,-5.1,4.0%,18.4µM*,-7.2
Cc1ccc(Oc2ccc(C(=O)NCc3ccncc3)cc2)cc1,?,?,44.5,3.6%,23.1µM*,-51.1*
CCOC(=O)N1CCN(c2nc3ccccc3nc2C(C#N)C(=O)NCCc2ccccc2)CC1 (centres undefined),?,16.4µM*,-5.9,-2.9%,20.6µM*,-1.7
CCc1ccc(S(=O)(=O)c2cn(C)c3cc(N4CCN(CC)CC4)c(F)cc3c2=O)cc1,·,?,·,5.0%,?,·
O=C(COC(=O)c1cc[n+]([O-])cc1)Nc1cccc(F)c1,?,3.6%,19.2,-0.3%,-3.2%,-3.9
O=C(Cn1ncn2nc(-c3cccs3)cc2c1=O)NCc1ccccc1Cl,·,-22.6%,·,5.7%,-20.3%,·
COc1ccc2c(c1)OC(=O)CC2c1ccccc1OC (centres undefined),3.1%,-23.3%,-2.5,-3.4%[56.1 µM],0.7%,22.4
CCC(CC)CN1C(Nc2ccccc2)=NC[C@@H]1C,?,?,17.5,·,?,-4.6
COc1cc(C2c3c(oc4ccccc4c3=O)C(=O)N2c2nncs2)cc(OC)c1OC (centres undefined),·,4.1%,·,-6.3%,5.2%,·
C/C(=N/NC(=O)CNC(=O)c1ccccc1F)c1ccc2c(c1)CCCC2,-23.7%,?,-11.6,3.7%,?,12.7
CCC(C)(C)NC(=O)C(c1ccc(OC)cc1)N(Cc1ccc(OC)cc1)C(=O)CCC(=O)Nc1cc(C)on1 (centres undefined),6.7%,-26.2%,0.8,5.1%,?,-1.1
O=C(C=Cc1ccccc1O)c1ccccc1O,·,?,9.1,·,14.6µM*,-96.9*
COc1ccc(CC(N)c2csc(NC(=O)Nc3ccccc3C(C)C)n2)cc1 (centres undefined),·,8.2µM*,·,·,16.4µM*,?
CCCCCCCOc1ccc(C2CC(=O)N(C)C2=O)cc1 (centres undefined),26.8%,-2.2%,-6.7,-11.9%,?,-75.6*
Cc1c(C(=O)N2CCC3(CC2)CC(=O)c2ccccc2O3)cccc1[N+](=O)[O-],?,18.4µM*,?,0.6%,23.1µM*,32.7
SMILES,ELG1 repair inh,TDP1 cell CPT,Giardia killer,TDP1 inh,DT40 TDP1 no CPT,IL1B secr inh
COc1ccc(C(O)Cn2c(=N)n(CCCN(C)C)c3ccccc32)cc1 (centres undefined),2.5%,?,-3.8,2.2%,?,-27.8
Cc1ccccc1-c1nc(CN2CCCC2c2ccc(F)cc2)c(C)o1 (centres undefined),-3.3%,20.6µM*,-25.3,3.6%,16.4µM*,19.4
COCCCNC(=O)CN1C(=O)COc2ccc(S(=O)(=O)N3CCOCC3)cc21,14.5%,0.1%,-20.8,4.1%,19.6%,10.6
Cc1cc(Cl)ccc1OCCn1cncn1,14.2%,-3.6%,19.7,1.2%,-2.5%,34.2
COc1ccccc1N1CCN(C(=O)c2ccc3nc[nH]c3c2)CC1,-3.5%,13.2%,-6.9,5.4%,0.8%,12.5
CCC(CC)C(=O)Nc1ccc(OCc2cc(=O)n3c4c(sc3n2)CCCC4)cc1,·,-10.2%,·,3.8%,-3.4%,·
CCn1cc(C(=O)NCCC(C)C)c(=O)c2cc(F)c(N3CCN(C(=O)c4ccco4)CC3)cc21,?,16.4µM*,?,-0.2%,18.4µM*,-14.6
COc1c(C)cc(C(O)c2ncc(-c3cccc4ccccc34)[nH]2)cc1C (centres undefined),·,20.6µM*,·,·,18.4µM*,58.9
O=C(N/N=C/c1cc(Cl)ccc1O)c1cccnc1,?,0.92µM*,-14.1,·,1.03µM*,234.0
CCOC(=O)c1ccc(CN(Cc2ccccc2C)S(=O)(=O)c2ccc(F)c(C(=O)Nc3cccc(OC)c3)c2)cc1,·,0.4%,·,0.0%,-16.2%,·
O=C(c1ccc(N2C(=O)c3ccccc3C2=O)cc1)N1CCCCC1,9.6%,-6.4%,7.6,·,5.3%,4.8
CN(C)CCN(C(=O)c1ccc2c(c1)CCCC2)c1nc2cc3c(cc2s1)OCCO3,?,?,7.8,2.1%,29.1µM*,-57.7*
CCC(=O)N1CCc2nc(-c3ccccc3)sc2C1,?,-3.9%,3.9,·,2.0%,?
Cc1ccc(C)c(NC(=O)CSc2nnc(NC(=O)Nc3ccccc3)s2)c1,·,4.0%,·,5.2%,-22.7%,·
Cc1ccc2c(c1)-n1c(nc3cc(F)ccc3c1=O)C(Cc1ccc(O)cc1)NC2=O (centres undefined),12.2%,·,·,3.4%,·,·
COC(=O)c1ccc(/C=N/NC(=S)NCCN2CCOCC2)cc1,-4.6%,8.5%,4.0,0.6%,5.6%,50.2
COc1ccc2c(c1)CCc1c(C(=O)Nc3c(C)nn(Cc4ccc(Cl)c(Cl)c4)c3C)noc1-2,·,11.6µM*,·,6.4%,13µM*,·
CCc1ccc2ncc(S(=O)(=O)c3ccc(Cl)cc3)c(N3CCN(CC)CC3)c2c1,·,?,·,2.0%,16.4µM*,·
Cn1c(=O)c2c(nc(NCc3ccco3)n2C/C=C/c2ccccc2)n(C)c1=O,4.61µM*,1.46µM*,11.6,8.1%,0.651µM*,-62.1*
